# Measurements taken from the supplement of paper PMC12282887.
# ± gives the standard deviation of the averaged measurements.
# How the values were obtained:
# Assay in all cases: promoter activity interaction Z-score (Lux/OD deviation from empty-vector control); higher = stronger promoter induction by the compound
# [1] = system: E. coli BW25113 acrABp lux reporter
# Summary of the method: (§1)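 Low-copy luxCDABE promoter reporters were carried by E. coli BW25113, either wild type or lacking one of three genes, grown in 40 µl LB Lennox in 384-well plates at 37°C. Each compound was run at four 1:2 dilutions in biological duplicates, with OD600 and luminescence read every 30 min for 12 h. Integration used 0–8 h for wild type and 1–9 h for deletion strains, and wells under 10% of the median growth value were removed. Luminescence normalised to growth was fitted against a control, and the Z-transformed residual is the score.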
# [2] = system: E. coli BW25113 ompFp lux reporter
# Summary of the method: as §1
# [3] = system: E. coli BW25113 robp lux reporter
# Summary of the method: as §1
# [4] = system: E. coli BW25113 soxSp lux reporter
# Summary of the method: as §1
# [5] = system: E. coli BW25113 tolCp lux reporter
# Summary of the method: as §1
# [6] = 2.6 µg/ml, genetic background: wild type
# [7] = 2.6 µg/ml, genetic background: ΔmarA
# [8] = 2.6 µg/ml, genetic background: Δrob
# [9] = 2.6 µg/ml, genetic background: ΔsoxS
# [10] = 5.3 µg/ml, genetic background: wild type
# [11] = 5.3 µg/ml, genetic background: ΔmarA
# [12] = 5.3 µg/ml, genetic background: Δrob
# [13] = 5.3 µg/ml, genetic background: ΔsoxS
# [14] = 10.6 µg/ml, genetic background: wild type
# [15] = 10.6 µg/ml, genetic background: ΔmarA
# [16] = 10.6 µg/ml, genetic background: Δrob
# [17] = 10.6 µg/ml, genetic background: ΔsoxS
# [18] = 21.1 µg/ml, genetic background: wild type
# [19] = 21.1 µg/ml, genetic background: ΔmarA
# [20] = 21.1 µg/ml, genetic background: Δrob
# [21] = 21.1 µg/ml, genetic background: ΔsoxS
smiles,measurement,setting,value
CC(=O)N[C@H]1[C@@H](O[C@@H]2O[C@H](CC(O)[C@H]3O[C@@H](n4ccc(=O)[nH]c4=O)[C@H](O)[C@@H]3O)[C@H](O)[C@H](O)[C@H]2NC(=O)/C=C/CC(C)C)O[C@H](CO)[C@@H](N)[C@@H]1O (stereo not given in full) [Tunicamycin],promoter activity interaction Z-score,[1]; [6],0.13 ± 0.29
same,promoter activity interaction Z-score,[1]; [7],-0.0876 ± 0.12
same,promoter activity interaction Z-score,[1]; [8],-0.143 ± 0.18
same,promoter activity interaction Z-score,[1]; [9],-0.217 ± 0.36
same,promoter activity interaction Z-score,[1]; [10],-0.0561 ± 0.2
same,promoter activity interaction Z-score,[1]; [11],-0.914 ± 0.2
same,promoter activity interaction Z-score,[1]; [12],-0.22 ± 0.25
same,promoter activity interaction Z-score,[1]; [13],-0.179 ± 0.21
same,promoter activity interaction Z-score,[1]; [14],0.0358 ± 0.052
same,promoter activity interaction Z-score,[1]; [15],0.615 ± 0.22
same,promoter activity interaction Z-score,[1]; [16],-0.243 ± 0.0041
same,promoter activity interaction Z-score,[1]; [17],-0.426 ± 0.35
same,promoter activity interaction Z-score,[1]; [18],-0.24 ± 0.063
same,promoter activity interaction Z-score,[1]; [19],-0.0177 ± 0.64
same,promoter activity interaction Z-score,[1]; [20],-0.332 ± 0.11
same,promoter activity interaction Z-score,[1]; [21],-0.769 ± 0.066
same,promoter activity interaction Z-score,[2]; [6],-0.448 ± 0.043
same,promoter activity interaction Z-score,[2]; [7],-0.515 ± 0.43
same,promoter activity interaction Z-score,[2]; [8],-0.684 ± 0.075
same,promoter activity interaction Z-score,[2]; [9],-0.00783 ± 0.5
same,promoter activity interaction Z-score,[2]; [10],-0.405 ± 0.21
same,promoter activity interaction Z-score,[2]; [11],-0.484 ± 1.3
same,promoter activity interaction Z-score,[2]; [12],-0.656 ± 0.73
same,promoter activity interaction Z-score,[2]; [13],0.307 ± 0.49
same,promoter activity interaction Z-score,[2]; [14],-0.305 ± 0.016
same,promoter activity interaction Z-score,[2]; [15],-0.602 ± 0.0081
same,promoter activity interaction Z-score,[2]; [16],-0.783 ± 0.28
same,promoter activity interaction Z-score,[2]; [17],-0.819 ± 0.56
same,promoter activity interaction Z-score,[2]; [18],-0.675 ± 0.34
same,promoter activity interaction Z-score,[2]; [19],-0.947 ± 0.57
same,promoter activity interaction Z-score,[2]; [20],-0.245 ± 0.018
same,promoter activity interaction Z-score,[2]; [21],-1.09 ± 0.71
same,promoter activity interaction Z-score,[3]; [6],-0.274 ± 0.39
same,promoter activity interaction Z-score,[3]; [7],-0.38 ± 0.41
same,promoter activity interaction Z-score,[3]; [8],-0.03 ± 0.92
same,promoter activity interaction Z-score,[3]; [9],-0.268 ± 0.31
same,promoter activity interaction Z-score,[3]; [10],0.0974 ± 0.18
same,promoter activity interaction Z-score,[3]; [11],-1.07 ± 0.12
same,promoter activity interaction Z-score,[3]; [12],0.0652 ± 0.47
same,promoter activity interaction Z-score,[3]; [13],0.323 ± 0.16
same,promoter activity interaction Z-score,[3]; [14],-0.167 ± 0.13
same,promoter activity interaction Z-score,[3]; [15],-0.402 ± 0.074
same,promoter activity interaction Z-score,[3]; [16],-0.108 ± 0.64
same,promoter activity interaction Z-score,[3]; [17],-0.846 ± 0.13
same,promoter activity interaction Z-score,[3]; [18],-0.06 ± 0.16
same,promoter activity interaction Z-score,[3]; [19],0.217 ± 0.25
same,promoter activity interaction Z-score,[3]; [20],-0.865 ± 0.29
same,promoter activity interaction Z-score,[3]; [21],-1.32 ± 0.15
same,promoter activity interaction Z-score,[4]; [6],-0.153 ± 0.24
same,promoter activity interaction Z-score,[4]; [7],-0.163 ± 0.076
same,promoter activity interaction Z-score,[4]; [8],-0.181 ± 0.11
same,promoter activity interaction Z-score,[4]; [9],-0.281 ± 0.17
same,promoter activity interaction Z-score,[4]; [10],-0.207 ± 0.12
same,promoter activity interaction Z-score,[4]; [11],-0.432 ± 0.03
same,promoter activity interaction Z-score,[4]; [12],-0.396 ± 0.41
same,promoter activity interaction Z-score,[4]; [13],-0.473 ± 0.0061
same,promoter activity interaction Z-score,[4]; [14],-0.362 ± 0.15
same,promoter activity interaction Z-score,[4]; [15],-0.417 ± 0.065
same,promoter activity interaction Z-score,[4]; [16],-0.286 ± 0.13
same,promoter activity interaction Z-score,[4]; [17],-0.66 ± 0.33
same,promoter activity interaction Z-score,[4]; [18],-0.651 ± 0.052
same,promoter activity interaction Z-score,[4]; [19],-0.805 ± 0.022
same,promoter activity interaction Z-score,[4]; [20],-0.856 ± 0.24
same,promoter activity interaction Z-score,[4]; [21],-1.4 ± 0.29
same,promoter activity interaction Z-score,[5]; [6],0.117 ± 0.23
same,promoter activity interaction Z-score,[5]; [7],0.186 ± 0.86
same,promoter activity interaction Z-score,[5]; [8],0.627 ± 0.57
same,promoter activity interaction Z-score,[5]; [9],-0.42 ± 1.2
same,promoter activity interaction Z-score,[5]; [10],0.292 ± 0.33
same,promoter activity interaction Z-score,[5]; [11],0.228 ± 1.2
same,promoter activity interaction Z-score,[5]; [12],0.351 ± 0.028
same,promoter activity interaction Z-score,[5]; [13],-0.0491 ± 0.37
same,promoter activity interaction Z-score,[5]; [14],0.145 ± 0.28
same,promoter activity interaction Z-score,[5]; [15],-0.36 ± 0.22
same,promoter activity interaction Z-score,[5]; [16],0.607 ± 0.47
same,promoter activity interaction Z-score,[5]; [17],-0.445 ± 0.3
same,promoter activity interaction Z-score,[5]; [18],0.0528 ± 0.23
same,promoter activity interaction Z-score,[5]; [19],-0.275 ± 0.55
same,promoter activity interaction Z-score,[5]; [20],-1.04 ± 0.42
same,promoter activity interaction Z-score,[5]; [21],-0.899 ± 0.71
